PubChem BioAssay (NCATS)
The source made the active and inactive calls.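 Rule for the calls: active = compounds whose dose series gives a full or clear partial fitted curve of increased nuclear translocation; inconclusive = weak partial curve or effect only at the top dose; inactive = no dose-dependent translocation response.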

Biological target: Glucocorticoid receptor (Homo sapiens) (UniProt P04150)
Experiment: GR-GFP Redistribution (AID 450)
Details: U2OS GR-GFP nuclear translocation, laser cytometry, 2 h; series mostly up to 20.6 µM
Potency is the fitted concentration of half-maximal effect.

Sequence of Glucocorticoid receptor (Homo sapiens) (P04150 whole entry, looked up): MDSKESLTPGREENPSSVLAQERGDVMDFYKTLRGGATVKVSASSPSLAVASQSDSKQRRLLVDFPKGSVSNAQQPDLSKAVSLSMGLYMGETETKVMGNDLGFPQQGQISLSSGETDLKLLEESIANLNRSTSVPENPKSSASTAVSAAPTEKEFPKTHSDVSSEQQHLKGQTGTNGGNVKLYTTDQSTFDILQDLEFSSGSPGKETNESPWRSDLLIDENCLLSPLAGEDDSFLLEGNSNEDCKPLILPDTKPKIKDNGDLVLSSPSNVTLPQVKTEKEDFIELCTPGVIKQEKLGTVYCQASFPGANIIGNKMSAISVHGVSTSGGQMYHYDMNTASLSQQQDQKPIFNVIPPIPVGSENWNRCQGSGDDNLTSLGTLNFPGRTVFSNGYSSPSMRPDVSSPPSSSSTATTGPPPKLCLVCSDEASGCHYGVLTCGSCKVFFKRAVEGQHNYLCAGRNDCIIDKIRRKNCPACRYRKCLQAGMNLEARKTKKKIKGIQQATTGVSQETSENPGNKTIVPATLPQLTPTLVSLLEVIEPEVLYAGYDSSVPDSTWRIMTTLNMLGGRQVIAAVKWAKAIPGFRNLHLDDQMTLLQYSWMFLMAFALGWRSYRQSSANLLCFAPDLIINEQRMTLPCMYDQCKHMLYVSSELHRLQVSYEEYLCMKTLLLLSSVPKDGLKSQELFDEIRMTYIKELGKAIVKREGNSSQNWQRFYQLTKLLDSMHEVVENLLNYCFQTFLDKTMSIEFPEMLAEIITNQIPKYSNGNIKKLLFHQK

Potency, inactive:
CCOC(=O)c1c(C)[nH]sc1=S > 20.6 µM
CN1C(=O)N(c2ccccc2)C(Nc2nncs2)C1(C)C (configuration not stated) > 20.6 µM
Cc1cc2c(c(=O)n1Cc1cccnc1)C(c1ccccc1)C(C#N)=C(N)O2 (configuration not stated) > 20.6 µM
CC(NC(=O)Nc1cccnc1)(C(F)(F)F)C(F)(F)F > 20.6 µM
COc1ccc[nH]c1=O > 20.6 µM
Cc1c2c([n+]3n1CCC3)CC(C)(C)CC2=O > 20.6 µM
CC(=O)C1=C(O)C(=O)N(Cc2cccnc2)C1c1ccccc1Cl (configuration not stated) > 20.6 µM
O=C(NCCCn1ccnc1)C(Cc1ccccc1)N1C(=O)c2ccccc2C1=O (configuration not stated) > 20.6 µM
S=c1[nH]nc(-c2ccccc2)n1Cc1ccccc1 > 20.6 µM
CCOC(=O)c1c(CN2CCCCC2)oc2ccc(OC)cc12 > 20.6 µM
COC(=O)CC1=NC(=O)CS1 > 20.6 µM
c1ccc(OCc2nn3c(C4CCCCC4)nnc3s2)cc1 > 20.6 µM
COc1ccc(C(=O)c2ccc(N3CCOCC3)cc2)c(OC)c1 > 20.6 µM
C/C(=N\O)c1c(C)c2ccccc2n1C > 20.6 µM
CC1(C)Cc2c(c(-c3ccccc3)nc3[nH][nH]c(=O)c23)CO1 > 20.6 µM
O=C1OC(Nc2ccc(Br)cn2)c2ccccc21 (configuration not stated) > 20.6 µM
Cc1nnc2n(-c3ccccc3)c(=O)c3c4c(sc3n12)COC(C(C)C)C4 (configuration not stated) > 20.6 µM
